The nature of test [1]: stimulators of nuclear beta-catenin in C2C12, primary screen, imaging, WNT3A-conditioned medium, mouse C2C12, NPC library (AID 1117326; in the data active means nuclear beta-catenin stimulation mostly above about 4.2%, no sharp cut-off; inactive means mostly below about 10%). The conditions noted are these: stronger effect = higher value.
Test [2] in a line: stimulators of insulin release from INS-1E, primary screen, cell-based, 5 mM glucose, NPC library (AID 1117329;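 active means compound raises insulin release from rat beta cells at 5 mM glucose, no numeric limit stated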). The conditions noted are these: rat INS-1E insulin secretion, at 10 µM, stronger effect = higher value.
Test [3] is described as follows: growth inhibition of GSK3B-pretreated HCT116 cells – cell-based, CellTiter-Glo, 0.2 to 20 µM (AID 1117336;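 active means compounds lowering colon cancer cell viability after pretreatment blocking the GSK3B kinase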). Particulars: HCT116 viability after GSK3B inhibitor, at 20 µM, stronger effect = higher value.
A short description of test [4]: inhibition of endothelial tube formation, primary screen, imaging, VEGF stimulated, CD31 staining, tube area, NPC library (AID 1117340;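 active means compound that reduces growth-factor-driven endothelial tube area in a mixed cell culture, no cutoff stated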). Particulars: VEGF-stimulated ADSC/ECFC co-culture, at 10 µM, stronger effect = higher value.
A short description of test [5]: glucagon-like peptide 1 release enhancers, primary assay, NCI-H716 cell line, NPC library (AID 1117341;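 active means compound raises GLP1 secretion from the human gut endocrine cells, with no numeric limit stated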). The conditions noted are these: NCI-H716 cells, at 10 µM, stronger effect = higher value.
Test [6] in a line: HCT116 colon cancer cell growth inhibition, primary screen, CellTiter-Glo luminescence, NPC library (AID 1117342;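 active means compounds that lower survival of HCT116 colon cancer cells in the luminescence readout, no numeric limit stated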). The conditions noted are these: at 20 µM (top of the series).
Test [7] can be described thus: CellTiter-Glo luminescent readout of SW480 viability loss, NPC library primary (AID 1117343;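 active means compounds that lower viability of the colon cancer cells in the luminescence readout, with no numeric limit stated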). Particulars: CellTiter-Glo luminescence; at 20 µM (top of the series).
A short description of test [8]: decreased DLD-1 cellular survival, CellTiter-Glo luminescent readout, NPC compound collection, primary HTS (AID 1117346;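 active means compounds that lower survival of DLD-1 colon cancer cells in the luminescence readout, no cutoff given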). The conditions noted are these: DLD-1 viability, CellTiter-Glo luminescence; at 20 µM (top of the series).
For test [9], the target named is 6-phosphogluconate dehydrogenase, decarboxylating (Homo sapiens) (UniProt P52209). Briefly: 6PGD enzyme inhibitors, primary screen, biochemical, human, recombinant enzyme, NADPH absorbance (AID 1159550;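 active means at least 20% inhibition of 6-phosphogluconate dehydrogenase activity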). The conditions noted are these: recombinant 6PGD, NADPH absorbance 341 nm; at 10 µM; stronger effect = higher value.
Test [10] is described as follows: survival rescue of mitochondrial mutant cells in low glucose, primary screen, MELAS cybrids, Rieske KO mouse fibroblasts, CellTiter-Glo (AID 1508586;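 active means mean z-score across replicates of 1.96 or higher in either the MELAS or the Rieske mutant cell line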;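 further: z relative to plate mean and SD of compound and empty wells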).
The target of test [11] is NAD(+) hydrolase SARM1 (Homo sapiens) (UniProt Q6SZW1). Briefly: SARM1 TIR NADase inhibitors, cell lysate, NAD-Glo luminescence (AID 1508614;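 active means compound whose remaining NAD level is above about 45 nM, limit read from the data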). The conditions noted are these: SAM-TIR HEK293T lysate NADase, at 1 µM, stronger effect = higher value.
Test [12] addresses Mitogen-activated protein kinase 7 (Homo sapiens) (UniProt Q13164). Briefly: ERK5 transactivation activators in reporter cells, primary screen, cell-based, HTS (AID 1508626;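 active means luciferase signal above three times the same-plate solvent-only control wells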;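 further: luciferase driven by Gal4-ERK5 fusion binding five Gal4 sites before minimal TATA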). Particulars: HeLa Gal4-ERK5 transactivation, 18 h, at 5 µM, stronger effect = higher value.
Another test relates to F380Y. As to the kind of experiment: modulators of BK channel variants, profiling panel, selectivity assay, cell-based, U2OS BacMam, thallium flux, beta subunits (AID 1259406).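 Further: initial slope of Thallos dye fluorescence rise after thallium is added; log ratio against the mean of 0.3% DMSO vehicle wells on the same plate.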 The conditions noted are these: at 30 µM.
The test system of a further test is F380Y/beta2Delta. The test is described as above. Particulars: at 30 µM.
Test [13] deals with Calcium-activated potassium channel subunit alpha-1 (Homo sapiens) + Leucine-rich repeat-containing protein 26 (Homo sapiens) (UniProt Q12791+Q2I0M4). The test is described as above. The conditions noted are these: F380Y/Slo1WT/gamma1, at 30 µM.
The subject of the next test is R275C. The test is described as above. The conditions noted are these: at 30 µM.
For a further test, the system named is R275C/beta1. The test is described as above. Particulars: at 30 µM.
A further test concerns R275C/beta2Delta. Described as above. Particulars: at 30 µM.
The nature of test [14]: differential killing of epithelial or mesenchymal cells, primary screen, imaging, PC-3E GFP, TEM4-18 mCherry, co-culture (AID 1345086;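 active means compounds killing one labelled cell type while sparing the other, by normalised counts and ratio limits, not self-fluorescent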;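 further: cells exposed to compound for 72 h before imaging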;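 on red/green cell ratio (normalised): normalised mesenchymal count divided by normalised epithelial count so high means epithelial killing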). The conditions noted are these: imaging cell counts, at 1 µM.
[15] abbreviates: MELAS cybrid survival, CellTiter-Glo 48 h, stronger effect = higher value.
Where [16] appears, read: Rieske KO mouse fibroblast survival, CellTiter-Glo 72 h.

The structures appear in SMILES notation. Several values for one entry are separate records, joined by “and”; a condition that tells them apart may be missing. Equal entries are not always repeated. Activity calls are given as the source filed them.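 How the source made its calls, unless noted: active means thallium flux through the channel raised or lowered by more than 3 SD from vehicle-only wells, actives on both sides; inactive means the rest.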

Chain of Calcium-activated potassium channel subunit alpha-1 (Homo sapiens) + Leucine-rich repeat-containing protein 26 (Homo sapiens) (Q2I0M4 whole entry, looked up, one chain of several): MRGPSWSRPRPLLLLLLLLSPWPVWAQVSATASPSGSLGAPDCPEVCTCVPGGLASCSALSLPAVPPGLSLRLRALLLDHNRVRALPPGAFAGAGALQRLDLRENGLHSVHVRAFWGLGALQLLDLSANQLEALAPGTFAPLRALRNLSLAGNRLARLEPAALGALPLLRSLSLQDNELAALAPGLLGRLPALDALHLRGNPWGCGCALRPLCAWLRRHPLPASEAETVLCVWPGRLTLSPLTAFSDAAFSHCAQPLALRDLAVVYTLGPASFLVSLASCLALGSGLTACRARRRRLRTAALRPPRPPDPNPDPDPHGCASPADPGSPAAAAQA
Chain of Mitogen-activated protein kinase 7 (Homo sapiens) (Q13164 whole entry, looked up, the tested form may be a part): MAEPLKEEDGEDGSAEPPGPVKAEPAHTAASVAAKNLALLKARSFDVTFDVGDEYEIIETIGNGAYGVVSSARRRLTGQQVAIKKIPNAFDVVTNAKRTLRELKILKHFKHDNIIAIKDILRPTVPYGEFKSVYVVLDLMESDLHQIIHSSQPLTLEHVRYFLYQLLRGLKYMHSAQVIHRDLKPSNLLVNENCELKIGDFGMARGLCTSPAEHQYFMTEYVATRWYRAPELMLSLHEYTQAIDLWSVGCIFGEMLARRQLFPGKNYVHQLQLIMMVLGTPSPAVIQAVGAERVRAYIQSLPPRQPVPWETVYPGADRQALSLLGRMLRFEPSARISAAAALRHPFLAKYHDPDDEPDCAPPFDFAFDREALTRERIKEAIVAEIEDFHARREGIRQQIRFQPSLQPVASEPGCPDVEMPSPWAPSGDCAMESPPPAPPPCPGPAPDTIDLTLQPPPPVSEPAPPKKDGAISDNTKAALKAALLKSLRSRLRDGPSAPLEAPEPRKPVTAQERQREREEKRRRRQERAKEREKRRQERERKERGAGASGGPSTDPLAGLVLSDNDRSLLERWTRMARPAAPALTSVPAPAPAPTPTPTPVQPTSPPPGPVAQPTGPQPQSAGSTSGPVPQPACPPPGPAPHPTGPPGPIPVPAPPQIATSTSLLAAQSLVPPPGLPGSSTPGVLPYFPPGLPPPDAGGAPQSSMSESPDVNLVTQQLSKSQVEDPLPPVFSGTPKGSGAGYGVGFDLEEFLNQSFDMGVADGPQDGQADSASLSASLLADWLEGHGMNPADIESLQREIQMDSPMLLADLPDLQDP
Chain of 6-phosphogluconate dehydrogenase, decarboxylating (Homo sapiens) (P52209 whole entry, looked up): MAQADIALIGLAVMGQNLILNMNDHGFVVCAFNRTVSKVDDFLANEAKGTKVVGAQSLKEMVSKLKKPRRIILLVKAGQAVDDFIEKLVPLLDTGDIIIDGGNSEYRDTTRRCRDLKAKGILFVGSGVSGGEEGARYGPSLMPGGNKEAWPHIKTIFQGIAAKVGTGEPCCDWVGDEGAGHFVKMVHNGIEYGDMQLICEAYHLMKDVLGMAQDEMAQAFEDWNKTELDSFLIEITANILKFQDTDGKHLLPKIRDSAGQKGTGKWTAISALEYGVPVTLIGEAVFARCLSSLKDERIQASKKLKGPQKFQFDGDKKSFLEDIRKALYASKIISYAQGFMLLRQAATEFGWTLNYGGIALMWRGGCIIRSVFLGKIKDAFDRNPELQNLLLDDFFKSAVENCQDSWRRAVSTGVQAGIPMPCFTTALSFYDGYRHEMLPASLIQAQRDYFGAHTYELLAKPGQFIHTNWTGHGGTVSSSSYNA
Chain of NAD(+) hydrolase SARM1 (Homo sapiens) (Q6SZW1 whole entry, looked up, the tested form may be a part): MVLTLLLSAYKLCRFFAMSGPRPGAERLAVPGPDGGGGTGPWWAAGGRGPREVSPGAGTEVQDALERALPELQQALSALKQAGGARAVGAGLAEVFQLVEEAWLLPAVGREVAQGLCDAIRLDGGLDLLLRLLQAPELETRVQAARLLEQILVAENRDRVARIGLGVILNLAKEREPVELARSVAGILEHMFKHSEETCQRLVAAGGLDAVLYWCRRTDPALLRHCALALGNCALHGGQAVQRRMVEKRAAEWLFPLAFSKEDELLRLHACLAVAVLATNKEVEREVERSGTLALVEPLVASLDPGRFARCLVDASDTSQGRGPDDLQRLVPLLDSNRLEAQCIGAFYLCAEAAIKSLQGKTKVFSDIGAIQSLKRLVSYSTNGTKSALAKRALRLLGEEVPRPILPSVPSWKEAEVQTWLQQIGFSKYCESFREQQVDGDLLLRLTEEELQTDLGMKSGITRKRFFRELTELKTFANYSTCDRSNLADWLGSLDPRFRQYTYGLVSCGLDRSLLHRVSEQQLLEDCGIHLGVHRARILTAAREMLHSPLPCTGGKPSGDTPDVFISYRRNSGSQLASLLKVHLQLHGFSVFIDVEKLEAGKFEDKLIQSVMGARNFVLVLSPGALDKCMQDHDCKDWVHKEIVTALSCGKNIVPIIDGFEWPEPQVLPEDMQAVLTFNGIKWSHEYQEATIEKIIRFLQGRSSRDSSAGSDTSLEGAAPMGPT

As for `O=C1[C@H](CC[C@H](O)c2ccc(F)cc2)[C@@H](c2ccc(O)cc2)N1c1ccc(F)cc1`, the nuclear beta-catenin stimulation in test [1] (at 10 µM) is 4.5% (inactive); in test [1] (stimulation, at 2 µM), -0.4%. The insulin secretion stimulation in test [2] was 6% (inactive). Also, the viability decrease in test [3] was 20.8% (inactive). The tube area decrease in test [4] was 19.9% (inactive). Besides, the GLP1 secretion stimulation in test [5] was 7.4% (inactive). Further, the inhibition of viability in [6] is 32.6% (inactive). Further, the viability decrease (inhibition) in test [7] is 10.1% (inactive); in test [8], 18% (inactive). Further, the inhibition in test [9] is -1.06% (inactive). Besides, the z-score in test [10] (setting [15]) is -0.744 (inactive); in test [10] (setting [16]) it was 0.307. Also, the remaining NAD in [11] is 10 nM (inactive). The luciferase signal in test [12] is 44 AU (inactive). Moreover, the log fold change Tl+ flux with F380Y was 0.0275 (inactive); in the test with F380Y/beta2Delta, 0.0773 (inactive); in test [13], 0.0312 (inactive); in the test with R275C it was -0.0195 (inactive); with R275C/beta1 it was 0.416 (active); with R275C/beta2Delta, 0.12 (active).

Consider `Cc1ccc(O)c([C@H](CCN(C(C)C)C(C)C)c2ccccc2)c1`, for which the nuclear beta-catenin stimulation in [1] (at 10 µM) is 0.8% (inactive); in test [1] (stimulation, at 2 µM) it was 3.5%. Also, in [2], the insulin secretion stimulation was 30.8% (active). Besides, the viability decrease in test [3] is 35.6% (inactive). The tube area decrease in test [4] was -14% (inactive). Moreover, the GLP1 secretion stimulation in [5] is 8.3% (inactive). The inhibition of viability in test [6] was 44.4% (inactive). For the same compound, the viability decrease (inhibition) in [7] was 69.7% (active); in test [8], -2.4% (inactive). The inhibition in [9] was -2.71% (inactive). Moreover, the z-score was -0.175 (inactive) in [10] (setting [15]) and 0.484 in test [10] (setting [16]). Moreover, in [12], the luciferase signal is 64 AU (inactive). Besides, the log fold change Tl+ flux was 0.149 (active) with F380Y; 0.0454 (inactive) with F380Y/beta2Delta; 0.0595 (inactive) in [13]; -0.0487 (inactive) in the test with R275C; 0.03 (inactive) in the test with R275C/beta1; 0.0798 (inactive) in the test on R275C/beta2Delta.

In the case of `OCCN1C[C@H](O)[C@@H](O)[C@H](O)[C@H]1CO`, the nuclear beta-catenin stimulation in test [1] (at 10 µM) was -2.3% (inactive); in test [1] (stimulation, at 2 µM), -1%. The insulin secretion stimulation in test [2] was 5.4% (inactive). Moreover, the viability decrease in [3] is -1.6% (inactive). In test [4], the tube area decrease is 0.1% (inactive). In addition, the GLP1 secretion stimulation in test [5] was -1.4% (inactive). For the same compound, the inhibition of viability in test [6] is 0.6% (inactive). In addition, the viability decrease (inhibition) in [7] is -1.7% (inactive); in [8], 0.1% (inactive). The inhibition in [9] was 6.33% (inactive). Moreover, the figures for the z-score in test [10] (setting [15]) and in test [10] (setting [16]) were 0.074 (inactive) and 0.78, respectively. Besides, the remaining NAD in test [11] is 10 nM (inactive). In [12], the luciferase signal is 80 AU (inactive). Besides, the log fold change Tl+ flux in the test on F380Y was -0.0502 (inactive); in the test on F380Y/beta2Delta, -0.0041 (inactive); in [13], -0.0394 (inactive); in the test on R275C, -0.0048 (inactive); in the test with R275C/beta1, -0.0736 (inactive); in the test on R275C/beta2Delta, -0.00824 (inactive).

On to `CCS(=O)(=O)CCn1c([N+](=O)[O-])cnc1C`, for which the nuclear beta-catenin stimulation in [1] (at 10 µM) is 0.7% (inactive); in test [1] (stimulation, at 2 µM) it was 0.6%. Also, the insulin secretion stimulation in [2] was -2% (inactive). Also, in test [3], the viability decrease was -16.5% (inactive). For the same compound, the tube area decrease in test [4] was -0.1% (inactive). For the same compound, in [5], the GLP1 secretion stimulation was 2.3% (inactive). The inhibition of viability in [6] is 6.2% (inactive). The values for the viability decrease (inhibition) in test [7] and in test [8] were -14.6% (inactive) and -1.25% (inactive), respectively. Besides, the inhibition in test [9] is -3.03% (inactive). Moreover, the red/green cell ratio (normalised) in test [14] (actives lie on both sides, counts scaled to control wells, 1 = unselective) was 0.88 (inactive). For the same compound, the normalised cell number in test [14] (measured here: epithelial PC-3E GFP cell survival) came out at 1.27; in test [14] (measured here: mesenchymal TEM4-18 mCherry cell survival) it was 1.12. The z-score in [10] (setting [15]) is -0.299 (inactive) and 0.791 (inactive) and -0.0778 (inactive); in test [10] (setting [16]) it was -0.288 and 0.13 and -0.654. For the same compound, in test [11], the remaining NAD was 10 nM (inactive). Moreover, in test [12], the luciferase signal was 36 AU (inactive). In addition, the log fold change Tl+ flux is 0.0247 (inactive) in the test with F380Y; -0.0231 (inactive) in the test with F380Y/beta2Delta; -0.0103 (inactive) in test [13]; 0.0103 (inactive) in the test with R275C; -0.0101 (inactive) in the test with R275C/beta1; -0.0183 (inactive) in the test with R275C/beta2Delta.

(Values after PubChem BioAssay.)
